Compounds without any hit were thinned out: in the full panel of roughly 83,000, 20% have a hit.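 Interpretation: 100, growth as untreated; towards 0, rising growth inhibition; 0, no net growth; 0 to -100, cell death. Compounds scoring below 10 were considered active.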 Unmarked numbers belong to inactive results. Active and inactive are the calls of the source.
test system: NCI-H23 lung; assay: NCI-60 one-dose screen, 48 h (100 = growth as untreated, 0 = no growth, -100 = all killed); details: 10 µM

Row | Compound | growth
1 | C/C(=N/NC(N)=O)c1ccco1 | 97.1%
2 | CC1CCCCN1C(=S)Nc1ccc(S(=O)(=O)N2CCCCC2)cc1 (centres undefined) | 104%
3 | COC(=O)c1ccc(C(C)C)cc1 | 100%
4 | OCC(O)C(O)C(O)C(O)/C=N/O (centres undefined) | 101%
5 | O=[N+]([O-])c1ccc(N=Nc2ccc(O)c3ccccc23)cc1 | 6.51% (active)
6 | Cc1ccc(S(=O)(=O)O)c(C)c1 | 105%
7 | COCCOC(=O)c1ccc(C(C)C)cc1 | 102%
8 | CCNc1nc2c(cnn2C)c(=O)[nH]1 | 99.7%
9 | NCCCN | 112%
10 | COc1cc2c3cc1Oc1c(OC)c(OC)cc4c1C(Cc1ccc(O)c(c1)Oc1ccc(cc1)CC3N(C)CC2)N(C)CC4 (centres undefined) | 10.8%
11 | O=[N+]([O-])c1ccccc1N=Nc1ccc(O)cc1O | 103%
12 | CCOC(=O)c1ccc(NC(=S)P(=O)(c2ccccc2)c2ccccc2)cc1 | 102%
13 | CCCCOC(=O)c1ccc(C(C)C)cc1 | 98.2%
14 | CC1C(=O)c2ccccc2CC1C(=O)O (centres undefined) | 96.8%
15 | CNc1nc(NC)c2cn[nH]c2n1 | 104%
16 | CC(=O)/C(Cc1ccccc1)=N/O | 97.3%
17 | COc1cc(C2c3cc4c(cc3C3OC(=O)C2C3CO)OCO4)cc(OC)c1OC (centres undefined) | 14.7%
18 | CCCC(C)OCC(=O)O (centres undefined) | 109%

test system: NCI-H322M lung; assay: as above; details: 10 µM

Row | Compound | growth
19 | CCCCCCCCCCC1CO1 (centres undefined) | 109%
20 | CC(=Nc1ccccc1)C1=C(O)C(Cc2cccc(F)c2)NC1=O (centres undefined) | 31.8%
21 | O=[N+]([O-])c1ccc(S(=O)(=O)NN=C2CCCCC2)cc1 | 108%
22 | CC(=O)OCC(=O)[C@@]1(O)CC[C@H]2[C@@H]3CC[C@@H]4C[C@H](O)CC[C@]4(C)[C@H]3C(=O)C[C@@]21C | 131%
23 | O=c1[nH]nc(SC2CCCCC2)c(=O)[nH]1 | 96.8%
24 | CC1CCC(C(=O)O)N1 (centres undefined) | 95.2%
25 | O=P(O)(O)OCC(O)CO (centres undefined) | 107%
26 | COc1cccc(/C=N/NC(=S)NC2CC3CCC2C3)c1O (centres undefined) | 62.2%
27 | CCn1c(=O)n(C)c2c(=O)n(C)c(=O)n(C)c21 | 105%
28 | O=C(O)CNC(=O)c1ccccc1 | 104%
29 | CC(=O)c1ccc(N=C(C#N)C2=C(O)c3ccccc3C2=O)cc1 | 100%
30 | O=[N+]([O-])c1cccc(N=Nc2ccc(O)cc2O)c1 | 95.9%
31 | COc1ccc(-c2cc3c(nn2)-c2ccccc2C3=O)cc1 | 65.6%
32 | COc1cc2nn(-c3ccccc3N)nc2cc1OC | 97.1%
33 | CC1CC(O)C2C3(C)CCCC2(COC3=O)C12CCC1(CCOC1=O)O2 (centres undefined) | 117%
34 | NC(=S)N/N=C/c1ccc(N)cc1 | 99.4%
35 | O=C(O)COCC(=O)O | 97.6%
36 | Cc1cc(N)c(S(=O)(=O)O)c(N)c1 | 101%
37 | S=C1CCCCCN1 | 99.5%
38 | O=c1[nH][nH]c(=O)c2cc([N+](=O)[O-])ccc12 | 123%

Row | Compound | growth
39 | CC(=O)OCCO | 102%
40 | C/C(=N/NC(N)=O)c1ccco1 | 107%
41 | CC1CCCCN1C(=S)Nc1ccc(S(=O)(=O)N2CCCCC2)cc1 (centres undefined) | 118%
42 | COC(=O)c1ccc(C(C)C)cc1 | 95.8%
43 | OCC(O)C(O)C(O)C(O)/C=N/O (centres undefined) | 103%
44 | O=[N+]([O-])c1ccc(N=Nc2ccc(O)c3ccccc23)cc1 | 79.3%
45 | Cc1ccc(S(=O)(=O)O)c(C)c1 | 96.7%
46 | COCCOC(=O)c1ccc(C(C)C)cc1 | 98.2%
47 | CCNc1nc2c(cnn2C)c(=O)[nH]1 | 95.5%
48 | NCCCN | 108%
49 | COc1cc2c3cc1Oc1c(OC)c(OC)cc4c1C(Cc1ccc(O)c(c1)Oc1ccc(cc1)CC3N(C)CC2)N(C)CC4 (centres undefined) | 44.6%
50 | O=[N+]([O-])c1ccccc1N=Nc1ccc(O)cc1O | 107%
51 | CCOC(=O)c1ccc(NC(=S)P(=O)(c2ccccc2)c2ccccc2)cc1 | 94.7%
52 | CCCCOC(=O)c1ccc(C(C)C)cc1 | 96.3%
53 | CC1C(=O)c2ccccc2CC1C(=O)O (centres undefined) | 99.5%
54 | CNc1nc(NC)c2cn[nH]c2n1 | 116%
55 | CC(=O)/C(Cc1ccccc1)=N/O | 105%
56 | COc1cc(C2c3cc4c(cc3C3OC(=O)C2C3CO)OCO4)cc(OC)c1OC (centres undefined) | 36.9%
57 | CCCC(C)OCC(=O)O (centres undefined) | 96.8%

test system: HOP-62 NSCLC; assay: as above; details: 10 µM

Row | Compound | growth
58 | CCCCCCCCCCC1CO1 (centres undefined) | 95.1%
59 | CC(=Nc1ccccc1)C1=C(O)C(Cc2cccc(F)c2)NC1=O (centres undefined) | 28.9%
60 | O=[N+]([O-])c1ccc(S(=O)(=O)NN=C2CCCCC2)cc1 | 99.5%
61 | CC(=O)OCC(=O)[C@@]1(O)CC[C@H]2[C@@H]3CC[C@@H]4C[C@H](O)CC[C@]4(C)[C@H]3C(=O)C[C@@]21C | 105%
62 | O=c1[nH]nc(SC2CCCCC2)c(=O)[nH]1 | 93.7%
63 | CC1CCC(C(=O)O)N1 (centres undefined) | 93.9%
64 | O=P(O)(O)OCC(O)CO (centres undefined) | 104%
65 | COc1cccc(/C=N/NC(=S)NC2CC3CCC2C3)c1O (centres undefined) | 39.6%
66 | CCn1c(=O)n(C)c2c(=O)n(C)c(=O)n(C)c21 | 97.2%
67 | CC(=O)c1ccc(N=C(C#N)C2=C(O)c3ccccc3C2=O)cc1 | 100%
68 | O=[N+]([O-])c1cccc(N=Nc2ccc(O)cc2O)c1 | 103%
69 | COc1ccc(-c2cc3c(nn2)-c2ccccc2C3=O)cc1 | -14.4% (active)
70 | COc1cc2nn(-c3ccccc3N)nc2cc1OC | 103%
71 | CC1CC(O)C2C3(C)CCCC2(COC3=O)C12CCC1(CCOC1=O)O2 (centres undefined) | 111%
72 | NC(=S)N/N=C/c1ccc(N)cc1 | 97%
73 | O=C(O)COCC(=O)O | 103%
74 | Cc1cc(N)c(S(=O)(=O)O)c(N)c1 | 94.9%
75 | S=C1CCCCCN1 | 92.9%
76 | O=c1[nH][nH]c(=O)c2cc([N+](=O)[O-])ccc12 | 102%

Row | Compound | growth
77 | CC(=O)OCCO | 109%
78 | C/C(=N/NC(N)=O)c1ccco1 | 85.7%
79 | COC(=O)c1ccc(C(C)C)cc1 | 87.8%
80 | OCC(O)C(O)C(O)C(O)/C=N/O (centres undefined) | 83.5%
81 | O=[N+]([O-])c1ccc(N=Nc2ccc(O)c3ccccc23)cc1 | 75.2%
82 | Cc1ccc(S(=O)(=O)O)c(C)c1 | 94.5%
83 | COCCOC(=O)c1ccc(C(C)C)cc1 | 80.3%
84 | CCNc1nc2c(cnn2C)c(=O)[nH]1 | 101%
85 | NCCCN | 99.4%
86 | COc1cc2c3cc1Oc1c(OC)c(OC)cc4c1C(Cc1ccc(O)c(c1)Oc1ccc(cc1)CC3N(C)CC2)N(C)CC4 (centres undefined) | 4.33% (active)
87 | O=[N+]([O-])c1ccccc1N=Nc1ccc(O)cc1O | 106%
88 | CCOC(=O)c1ccc(NC(=S)P(=O)(c2ccccc2)c2ccccc2)cc1 | 105%
89 | CCCCOC(=O)c1ccc(C(C)C)cc1 | 85.4%
90 | CC1C(=O)c2ccccc2CC1C(=O)O (centres undefined) | 105%
91 | CNc1nc(NC)c2cn[nH]c2n1 | 104%
92 | CC(=O)/C(Cc1ccccc1)=N/O | 98.4%
93 | COc1cc(C2c3cc4c(cc3C3OC(=O)C2C3CO)OCO4)cc(OC)c1OC (centres undefined) | 28.5%
94 | CCCC(C)OCC(=O)O (centres undefined) | 111%
